Measurements published in the supplement of paper PMC11732987, “Enantioselective OTUD7B fragment discovery through chemoproteomics screening and high-throughput optimisation” (Communications Chemistry, 2025).

Columns and labels:
Assay in all cases: log2 ratio of Biotin-Ahx-Ub-VS probe labelling (fragment/DMSO); higher = less target engagement (more negative = stronger competition), active = hit call of the paper (q ≤ 0.05, log2 ratio ≤ -1)
Conditions in all cases: compound concentration: 200 uM; treatment time: 3 h
USP42 = target: T1, USP42 (UniProt Q9H9J4)
T1 sequence (whole entry): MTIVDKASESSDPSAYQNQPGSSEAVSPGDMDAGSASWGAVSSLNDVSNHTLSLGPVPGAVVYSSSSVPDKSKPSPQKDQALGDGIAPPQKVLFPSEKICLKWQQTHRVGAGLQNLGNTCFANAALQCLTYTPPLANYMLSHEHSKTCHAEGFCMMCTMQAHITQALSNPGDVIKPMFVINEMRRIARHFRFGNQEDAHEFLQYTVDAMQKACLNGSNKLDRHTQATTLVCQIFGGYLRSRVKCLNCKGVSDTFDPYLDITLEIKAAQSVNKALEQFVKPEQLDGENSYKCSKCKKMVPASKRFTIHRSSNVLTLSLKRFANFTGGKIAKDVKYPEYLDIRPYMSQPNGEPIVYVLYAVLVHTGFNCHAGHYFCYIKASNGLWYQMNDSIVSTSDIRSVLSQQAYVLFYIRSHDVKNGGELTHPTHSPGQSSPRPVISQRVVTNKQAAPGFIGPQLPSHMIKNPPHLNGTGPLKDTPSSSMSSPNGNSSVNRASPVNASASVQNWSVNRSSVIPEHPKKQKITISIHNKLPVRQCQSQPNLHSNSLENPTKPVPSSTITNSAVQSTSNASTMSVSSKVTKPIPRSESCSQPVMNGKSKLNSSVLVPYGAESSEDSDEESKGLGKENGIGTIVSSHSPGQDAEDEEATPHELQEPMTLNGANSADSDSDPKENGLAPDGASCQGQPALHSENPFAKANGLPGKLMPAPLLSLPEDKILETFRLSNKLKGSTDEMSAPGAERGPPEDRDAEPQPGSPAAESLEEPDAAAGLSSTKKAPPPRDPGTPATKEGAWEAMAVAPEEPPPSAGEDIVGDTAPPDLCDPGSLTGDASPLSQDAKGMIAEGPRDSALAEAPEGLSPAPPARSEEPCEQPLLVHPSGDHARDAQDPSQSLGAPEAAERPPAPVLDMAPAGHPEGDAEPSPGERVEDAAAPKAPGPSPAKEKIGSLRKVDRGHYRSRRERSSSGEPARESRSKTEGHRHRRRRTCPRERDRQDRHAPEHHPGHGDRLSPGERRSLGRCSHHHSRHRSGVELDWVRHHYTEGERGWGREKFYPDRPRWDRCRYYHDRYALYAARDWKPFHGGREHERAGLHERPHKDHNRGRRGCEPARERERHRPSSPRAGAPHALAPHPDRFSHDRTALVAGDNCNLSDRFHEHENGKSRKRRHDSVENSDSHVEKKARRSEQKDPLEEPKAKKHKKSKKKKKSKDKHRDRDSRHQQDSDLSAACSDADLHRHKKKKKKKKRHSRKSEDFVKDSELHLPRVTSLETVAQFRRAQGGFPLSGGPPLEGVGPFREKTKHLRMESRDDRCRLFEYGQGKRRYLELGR
Summary of the method: (§1)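 HEK293T lysate (495 µg per sample, in Tris/CHAPS/IGEPAL buffer with protease inhibitors) was exposed in triplicate for 3 h to fragment at 200 µM or to vehicle, then to Biotin-Ahx-Ub-VS at 0.5 µM final for 1 h. Labelled DUBs were enriched on NeutrAvidin, digested with LysC and trypsin, and analysed by diaPASEF LC-MS/MS. Spectronaut label-free quantities were normalised to the global median, and values are average log2 ratios of fragment over vehicle from an unpaired t-test. Only proteins with ≥2 unique peptides were used.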

USP46 = USP46 (UniProt P62068)
USP46, sequence (P62068 whole entry): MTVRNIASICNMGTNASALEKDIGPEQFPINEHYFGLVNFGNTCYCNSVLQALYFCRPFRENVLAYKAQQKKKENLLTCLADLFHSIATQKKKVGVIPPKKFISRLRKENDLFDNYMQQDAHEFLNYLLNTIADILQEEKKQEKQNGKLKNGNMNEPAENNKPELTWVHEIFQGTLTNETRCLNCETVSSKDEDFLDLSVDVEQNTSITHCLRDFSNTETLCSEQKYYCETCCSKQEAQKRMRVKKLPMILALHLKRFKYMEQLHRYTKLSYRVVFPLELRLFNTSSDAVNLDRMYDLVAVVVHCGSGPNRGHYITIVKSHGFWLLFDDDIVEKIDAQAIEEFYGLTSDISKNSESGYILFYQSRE
Summary of the method: as §1

USP47 = target: T2, USP47 (UniProt Q96K76)
T2 sequence (whole entry): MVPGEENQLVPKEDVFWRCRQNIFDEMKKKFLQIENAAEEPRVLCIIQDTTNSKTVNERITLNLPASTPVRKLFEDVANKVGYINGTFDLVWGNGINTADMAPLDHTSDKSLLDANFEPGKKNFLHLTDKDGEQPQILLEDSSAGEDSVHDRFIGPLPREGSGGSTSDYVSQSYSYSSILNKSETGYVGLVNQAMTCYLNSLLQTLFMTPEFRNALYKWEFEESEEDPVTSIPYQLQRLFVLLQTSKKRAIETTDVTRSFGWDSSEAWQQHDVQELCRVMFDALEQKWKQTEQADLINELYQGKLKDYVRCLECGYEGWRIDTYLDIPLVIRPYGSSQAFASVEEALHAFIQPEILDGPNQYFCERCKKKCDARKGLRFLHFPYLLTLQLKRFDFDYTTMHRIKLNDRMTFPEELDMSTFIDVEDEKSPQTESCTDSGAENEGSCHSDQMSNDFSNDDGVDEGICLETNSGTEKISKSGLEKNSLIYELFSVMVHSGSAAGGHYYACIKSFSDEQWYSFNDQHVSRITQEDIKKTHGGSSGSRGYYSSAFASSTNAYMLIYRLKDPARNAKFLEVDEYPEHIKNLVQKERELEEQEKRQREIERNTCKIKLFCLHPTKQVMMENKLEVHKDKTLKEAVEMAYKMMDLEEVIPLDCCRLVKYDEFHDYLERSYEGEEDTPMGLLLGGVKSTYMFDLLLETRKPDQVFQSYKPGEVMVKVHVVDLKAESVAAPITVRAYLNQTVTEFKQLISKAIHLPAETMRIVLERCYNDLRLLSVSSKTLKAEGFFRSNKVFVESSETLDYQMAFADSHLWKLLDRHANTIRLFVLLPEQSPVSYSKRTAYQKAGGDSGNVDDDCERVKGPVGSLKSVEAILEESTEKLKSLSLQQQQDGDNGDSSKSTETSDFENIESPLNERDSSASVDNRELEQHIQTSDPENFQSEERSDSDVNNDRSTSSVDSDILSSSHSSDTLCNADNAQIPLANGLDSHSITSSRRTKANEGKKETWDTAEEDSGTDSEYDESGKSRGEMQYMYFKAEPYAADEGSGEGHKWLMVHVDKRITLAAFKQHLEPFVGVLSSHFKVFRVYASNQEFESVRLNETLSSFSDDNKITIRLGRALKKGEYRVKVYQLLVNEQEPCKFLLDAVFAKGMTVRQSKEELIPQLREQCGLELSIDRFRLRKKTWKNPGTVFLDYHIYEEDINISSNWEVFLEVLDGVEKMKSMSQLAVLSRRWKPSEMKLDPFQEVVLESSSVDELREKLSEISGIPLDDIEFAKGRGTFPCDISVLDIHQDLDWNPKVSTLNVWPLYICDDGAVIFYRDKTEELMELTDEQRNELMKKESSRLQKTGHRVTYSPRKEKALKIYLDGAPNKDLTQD
Summary of the method: as §1

USP48 = target: T3, USP48 (UniProt Q86UV5)
T3 sequence (whole entry): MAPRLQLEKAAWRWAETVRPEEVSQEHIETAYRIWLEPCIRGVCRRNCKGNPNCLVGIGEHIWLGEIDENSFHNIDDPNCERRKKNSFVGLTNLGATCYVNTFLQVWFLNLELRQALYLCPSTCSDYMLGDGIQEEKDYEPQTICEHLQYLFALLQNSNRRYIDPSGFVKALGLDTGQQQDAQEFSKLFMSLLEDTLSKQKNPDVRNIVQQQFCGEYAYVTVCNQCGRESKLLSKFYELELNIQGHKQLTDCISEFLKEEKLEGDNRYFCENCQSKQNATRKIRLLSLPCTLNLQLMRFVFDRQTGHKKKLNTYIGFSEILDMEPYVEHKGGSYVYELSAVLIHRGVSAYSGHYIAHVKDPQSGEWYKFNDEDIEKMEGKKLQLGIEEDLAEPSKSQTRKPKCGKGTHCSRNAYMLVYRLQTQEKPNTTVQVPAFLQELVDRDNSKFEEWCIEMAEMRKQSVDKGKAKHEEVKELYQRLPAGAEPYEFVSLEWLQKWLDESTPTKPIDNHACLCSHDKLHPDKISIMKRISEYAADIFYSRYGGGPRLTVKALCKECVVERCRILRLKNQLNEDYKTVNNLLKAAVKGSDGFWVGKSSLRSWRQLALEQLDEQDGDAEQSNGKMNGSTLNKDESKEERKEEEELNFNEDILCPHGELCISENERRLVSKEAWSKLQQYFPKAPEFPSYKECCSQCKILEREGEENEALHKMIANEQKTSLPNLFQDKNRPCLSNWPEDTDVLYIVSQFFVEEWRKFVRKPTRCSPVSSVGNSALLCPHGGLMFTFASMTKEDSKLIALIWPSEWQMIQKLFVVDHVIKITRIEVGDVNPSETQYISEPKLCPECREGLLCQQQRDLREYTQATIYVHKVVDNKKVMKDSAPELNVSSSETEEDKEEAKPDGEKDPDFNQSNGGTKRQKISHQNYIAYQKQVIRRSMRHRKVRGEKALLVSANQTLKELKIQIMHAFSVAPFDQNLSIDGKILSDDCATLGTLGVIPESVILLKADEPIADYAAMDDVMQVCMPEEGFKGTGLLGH
Summary of the method: as §1

USP5 = target: T4, USP5 (UniProt P45974)
T4 sequence (whole entry): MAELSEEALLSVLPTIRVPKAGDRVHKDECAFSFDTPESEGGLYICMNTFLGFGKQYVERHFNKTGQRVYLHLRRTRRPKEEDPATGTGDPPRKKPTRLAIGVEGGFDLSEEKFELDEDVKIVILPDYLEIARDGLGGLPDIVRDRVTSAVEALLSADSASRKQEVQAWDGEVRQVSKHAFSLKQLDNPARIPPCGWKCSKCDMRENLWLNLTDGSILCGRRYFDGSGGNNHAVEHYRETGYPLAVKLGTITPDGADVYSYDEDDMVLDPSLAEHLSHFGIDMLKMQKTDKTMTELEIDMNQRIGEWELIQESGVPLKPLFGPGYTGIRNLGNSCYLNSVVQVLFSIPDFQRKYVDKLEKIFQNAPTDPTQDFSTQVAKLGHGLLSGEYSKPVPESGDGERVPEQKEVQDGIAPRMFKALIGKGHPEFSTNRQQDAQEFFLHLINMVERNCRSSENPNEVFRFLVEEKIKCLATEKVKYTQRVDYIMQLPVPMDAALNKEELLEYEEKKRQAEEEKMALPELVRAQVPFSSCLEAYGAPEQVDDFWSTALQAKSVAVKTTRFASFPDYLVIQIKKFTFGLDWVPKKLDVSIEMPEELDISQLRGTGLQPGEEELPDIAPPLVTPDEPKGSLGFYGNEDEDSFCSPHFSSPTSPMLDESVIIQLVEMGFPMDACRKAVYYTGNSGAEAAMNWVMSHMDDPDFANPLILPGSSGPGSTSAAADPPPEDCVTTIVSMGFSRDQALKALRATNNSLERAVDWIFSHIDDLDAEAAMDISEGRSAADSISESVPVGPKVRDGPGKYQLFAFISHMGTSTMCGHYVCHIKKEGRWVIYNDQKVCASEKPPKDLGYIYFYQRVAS
Summary of the method: as §1

USP54 = USP54 (UniProt Q70EL1)
Summary of the method: as §1

USP7 = USP7 (UniProt Q93009)
USP7, sequence (Q93009 whole entry, looked up): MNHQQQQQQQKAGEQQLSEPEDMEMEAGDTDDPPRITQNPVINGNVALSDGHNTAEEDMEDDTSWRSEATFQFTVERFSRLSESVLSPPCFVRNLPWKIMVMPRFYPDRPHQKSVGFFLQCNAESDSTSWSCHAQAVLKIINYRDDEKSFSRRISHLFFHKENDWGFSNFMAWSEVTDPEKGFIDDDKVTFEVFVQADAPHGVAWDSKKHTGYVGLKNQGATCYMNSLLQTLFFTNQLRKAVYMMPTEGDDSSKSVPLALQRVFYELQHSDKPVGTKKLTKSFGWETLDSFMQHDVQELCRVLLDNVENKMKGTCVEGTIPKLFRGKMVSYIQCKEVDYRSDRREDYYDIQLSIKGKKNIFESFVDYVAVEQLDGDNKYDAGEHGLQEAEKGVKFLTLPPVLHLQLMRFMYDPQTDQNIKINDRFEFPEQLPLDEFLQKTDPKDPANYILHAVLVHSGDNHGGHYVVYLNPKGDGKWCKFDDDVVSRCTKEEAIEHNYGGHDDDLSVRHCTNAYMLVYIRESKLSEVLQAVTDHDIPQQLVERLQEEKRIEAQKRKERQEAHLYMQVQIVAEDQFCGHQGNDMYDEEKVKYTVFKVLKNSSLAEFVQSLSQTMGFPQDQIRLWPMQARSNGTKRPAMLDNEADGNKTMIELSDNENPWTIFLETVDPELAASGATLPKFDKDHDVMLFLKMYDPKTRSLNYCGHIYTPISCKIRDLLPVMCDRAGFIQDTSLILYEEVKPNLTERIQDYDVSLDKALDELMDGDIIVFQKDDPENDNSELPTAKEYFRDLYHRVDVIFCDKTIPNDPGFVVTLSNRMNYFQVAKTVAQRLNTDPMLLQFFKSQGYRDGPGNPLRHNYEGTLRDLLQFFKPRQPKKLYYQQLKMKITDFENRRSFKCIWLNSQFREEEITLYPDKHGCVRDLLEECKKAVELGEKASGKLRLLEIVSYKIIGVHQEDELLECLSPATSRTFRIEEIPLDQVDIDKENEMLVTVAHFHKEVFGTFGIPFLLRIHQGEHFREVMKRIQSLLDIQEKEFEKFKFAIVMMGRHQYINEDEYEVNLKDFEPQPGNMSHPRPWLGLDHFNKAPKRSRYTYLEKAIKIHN
Summary of the method: as §1

USP8 = target: T5, USP8 (UniProt P40818)
T5 sequence (whole entry): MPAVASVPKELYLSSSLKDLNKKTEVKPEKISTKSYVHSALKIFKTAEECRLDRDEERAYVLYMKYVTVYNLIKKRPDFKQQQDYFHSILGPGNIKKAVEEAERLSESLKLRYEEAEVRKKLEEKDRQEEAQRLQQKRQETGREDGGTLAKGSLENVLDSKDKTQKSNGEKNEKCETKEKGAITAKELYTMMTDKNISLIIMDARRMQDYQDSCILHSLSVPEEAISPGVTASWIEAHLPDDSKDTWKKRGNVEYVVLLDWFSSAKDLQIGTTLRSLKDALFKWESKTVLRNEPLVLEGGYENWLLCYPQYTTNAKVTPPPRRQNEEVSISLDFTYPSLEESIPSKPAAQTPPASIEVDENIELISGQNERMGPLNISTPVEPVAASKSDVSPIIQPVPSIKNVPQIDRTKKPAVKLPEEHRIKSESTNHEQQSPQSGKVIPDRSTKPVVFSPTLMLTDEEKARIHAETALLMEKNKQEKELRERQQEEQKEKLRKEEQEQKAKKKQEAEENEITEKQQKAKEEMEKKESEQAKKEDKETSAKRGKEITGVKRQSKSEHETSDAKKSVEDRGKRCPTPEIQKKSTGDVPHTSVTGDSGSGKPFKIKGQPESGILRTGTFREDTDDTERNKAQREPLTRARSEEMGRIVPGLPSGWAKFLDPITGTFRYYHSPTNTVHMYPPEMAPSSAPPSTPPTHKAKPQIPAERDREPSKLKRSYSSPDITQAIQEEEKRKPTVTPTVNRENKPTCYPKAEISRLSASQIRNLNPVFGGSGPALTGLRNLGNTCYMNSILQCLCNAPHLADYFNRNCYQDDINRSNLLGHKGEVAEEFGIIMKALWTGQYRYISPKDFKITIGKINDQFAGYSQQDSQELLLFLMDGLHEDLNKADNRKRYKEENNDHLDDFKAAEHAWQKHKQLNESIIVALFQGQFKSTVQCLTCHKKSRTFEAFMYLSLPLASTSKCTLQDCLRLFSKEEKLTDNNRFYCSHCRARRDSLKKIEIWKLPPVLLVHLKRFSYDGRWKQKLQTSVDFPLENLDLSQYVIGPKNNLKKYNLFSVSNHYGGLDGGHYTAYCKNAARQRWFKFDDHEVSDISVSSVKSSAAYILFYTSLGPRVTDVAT
Summary of the method: as §1

USP9X = USP9X (UniProt Q93008)
USP9X, sequence (Q93008 whole entry): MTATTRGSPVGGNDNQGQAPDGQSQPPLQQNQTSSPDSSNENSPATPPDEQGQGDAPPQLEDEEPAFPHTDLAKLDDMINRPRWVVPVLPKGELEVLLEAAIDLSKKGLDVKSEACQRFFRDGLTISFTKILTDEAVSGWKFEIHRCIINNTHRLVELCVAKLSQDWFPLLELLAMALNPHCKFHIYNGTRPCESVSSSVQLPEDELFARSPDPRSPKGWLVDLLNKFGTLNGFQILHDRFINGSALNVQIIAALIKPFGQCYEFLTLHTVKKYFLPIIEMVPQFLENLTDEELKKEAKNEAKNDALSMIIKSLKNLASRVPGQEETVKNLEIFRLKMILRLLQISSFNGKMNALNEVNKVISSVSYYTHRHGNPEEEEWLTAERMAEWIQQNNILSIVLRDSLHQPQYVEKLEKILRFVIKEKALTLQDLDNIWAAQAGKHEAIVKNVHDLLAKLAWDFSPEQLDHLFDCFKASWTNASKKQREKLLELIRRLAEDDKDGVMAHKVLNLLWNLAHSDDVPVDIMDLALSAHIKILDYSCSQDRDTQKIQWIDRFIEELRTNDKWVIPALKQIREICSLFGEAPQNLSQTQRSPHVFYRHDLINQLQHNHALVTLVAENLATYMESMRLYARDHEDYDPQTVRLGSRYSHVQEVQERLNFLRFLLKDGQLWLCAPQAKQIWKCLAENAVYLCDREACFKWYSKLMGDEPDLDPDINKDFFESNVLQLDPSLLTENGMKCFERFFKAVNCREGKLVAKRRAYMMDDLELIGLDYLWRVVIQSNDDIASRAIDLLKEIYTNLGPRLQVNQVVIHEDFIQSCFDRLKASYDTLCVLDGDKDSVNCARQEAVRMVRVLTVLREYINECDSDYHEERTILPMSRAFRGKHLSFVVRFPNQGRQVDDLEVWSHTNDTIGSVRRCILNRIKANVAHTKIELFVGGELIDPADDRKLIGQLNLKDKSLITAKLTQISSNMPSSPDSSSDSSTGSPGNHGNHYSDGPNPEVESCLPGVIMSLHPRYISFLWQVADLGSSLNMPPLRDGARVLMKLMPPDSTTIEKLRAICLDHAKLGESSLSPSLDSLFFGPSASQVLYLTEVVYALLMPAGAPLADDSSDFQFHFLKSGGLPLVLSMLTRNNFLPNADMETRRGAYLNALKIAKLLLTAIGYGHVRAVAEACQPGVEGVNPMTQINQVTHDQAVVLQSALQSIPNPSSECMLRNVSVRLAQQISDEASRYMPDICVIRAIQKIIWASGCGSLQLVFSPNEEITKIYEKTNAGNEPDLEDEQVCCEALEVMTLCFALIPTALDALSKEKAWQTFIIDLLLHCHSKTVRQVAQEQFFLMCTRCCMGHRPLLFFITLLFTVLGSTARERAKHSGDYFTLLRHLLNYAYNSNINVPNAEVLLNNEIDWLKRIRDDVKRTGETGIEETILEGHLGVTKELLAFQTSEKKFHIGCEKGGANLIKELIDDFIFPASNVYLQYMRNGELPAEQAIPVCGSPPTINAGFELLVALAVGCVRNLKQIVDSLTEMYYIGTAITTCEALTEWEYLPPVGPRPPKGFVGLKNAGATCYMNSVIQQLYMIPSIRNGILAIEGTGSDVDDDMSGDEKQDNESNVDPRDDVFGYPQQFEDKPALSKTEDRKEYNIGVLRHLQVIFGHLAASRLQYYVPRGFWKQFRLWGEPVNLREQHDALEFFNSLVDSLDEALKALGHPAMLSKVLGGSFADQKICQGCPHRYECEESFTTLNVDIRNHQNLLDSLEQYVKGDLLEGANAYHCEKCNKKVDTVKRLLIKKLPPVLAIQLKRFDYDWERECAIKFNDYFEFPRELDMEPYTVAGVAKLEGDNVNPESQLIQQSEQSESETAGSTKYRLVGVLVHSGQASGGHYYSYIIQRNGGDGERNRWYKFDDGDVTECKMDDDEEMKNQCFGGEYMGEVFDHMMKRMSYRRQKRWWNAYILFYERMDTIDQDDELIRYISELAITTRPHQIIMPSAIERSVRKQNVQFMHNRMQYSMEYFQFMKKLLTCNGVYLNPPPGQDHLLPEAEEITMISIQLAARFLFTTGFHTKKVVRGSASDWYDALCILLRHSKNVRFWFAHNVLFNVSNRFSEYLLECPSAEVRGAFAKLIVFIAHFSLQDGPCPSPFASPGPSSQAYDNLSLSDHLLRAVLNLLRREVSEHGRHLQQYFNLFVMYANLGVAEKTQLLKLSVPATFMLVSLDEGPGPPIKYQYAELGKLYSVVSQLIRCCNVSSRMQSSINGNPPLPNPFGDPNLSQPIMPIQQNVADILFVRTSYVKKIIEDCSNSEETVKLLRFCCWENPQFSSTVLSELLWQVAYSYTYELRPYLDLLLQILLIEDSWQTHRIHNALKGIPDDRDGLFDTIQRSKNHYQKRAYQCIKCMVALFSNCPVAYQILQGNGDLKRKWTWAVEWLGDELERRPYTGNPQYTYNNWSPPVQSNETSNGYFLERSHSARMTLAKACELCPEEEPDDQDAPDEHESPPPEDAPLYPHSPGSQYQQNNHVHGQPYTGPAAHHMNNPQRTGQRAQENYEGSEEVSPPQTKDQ
Summary of the method: as §1

UniProt O00487 = target: UniProt O00487
UniProt O00487, sequence (O00487 whole entry): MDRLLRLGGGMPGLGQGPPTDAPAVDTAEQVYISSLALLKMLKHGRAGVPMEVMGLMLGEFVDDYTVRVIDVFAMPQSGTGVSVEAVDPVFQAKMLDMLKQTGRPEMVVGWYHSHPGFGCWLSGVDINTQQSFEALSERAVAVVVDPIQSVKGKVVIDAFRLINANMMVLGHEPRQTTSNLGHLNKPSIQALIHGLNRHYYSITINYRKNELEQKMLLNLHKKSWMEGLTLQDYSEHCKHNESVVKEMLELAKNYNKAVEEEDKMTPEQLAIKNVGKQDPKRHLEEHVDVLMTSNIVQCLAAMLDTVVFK
Summary of the method: as §1

Measured: log2 ratio of Biotin-Ahx-Ub-VS probe labelling

CN(C)C(=O)c1ccc(NC(=O)CCl)cc1
inactive: USP42 -0.0444 | USP46 -0.0105 | USP47 -0.38 | USP48 -0.84 | USP5 0.14 | USP54 -0.408 | USP7 -0.0714 | USP8 -0.446 | USP9X -0.0881 | UniProt O00487 -0.0189
